Results on 44 sequences are retold here after the supplement of paper PMC3545927.

Some of the results follow. How many sequences the whole screen found active is unknown.

The assay has as its target furin, P09958. Put plainly: furin cleavage Z-score vs untreated control; higher = more cleavage, active = 3.5 or more, inactive = 1 or less, 8 variable residues between constant flanks. Summed up: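 Furin cleavage was scored on 8-mer peptides joined to a cDNA oligonucleotide and bound to magnetic beads at the N-terminus. Digestion with purified furin (1:10 enzyme:substrate, 0.01 ml, 50 mM HEPES pH 7.5, CaCl2, NaCl) lasted 7.5, 15 or 30 min. Freed DNA was tagged with adapters by PCR, sequenced and counted; the cleavage Z-score is the lowess-adjusted log count versus furin-free reactions, scaled by median absolute deviation.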

furin, P09958, sequence (P09958 whole entry): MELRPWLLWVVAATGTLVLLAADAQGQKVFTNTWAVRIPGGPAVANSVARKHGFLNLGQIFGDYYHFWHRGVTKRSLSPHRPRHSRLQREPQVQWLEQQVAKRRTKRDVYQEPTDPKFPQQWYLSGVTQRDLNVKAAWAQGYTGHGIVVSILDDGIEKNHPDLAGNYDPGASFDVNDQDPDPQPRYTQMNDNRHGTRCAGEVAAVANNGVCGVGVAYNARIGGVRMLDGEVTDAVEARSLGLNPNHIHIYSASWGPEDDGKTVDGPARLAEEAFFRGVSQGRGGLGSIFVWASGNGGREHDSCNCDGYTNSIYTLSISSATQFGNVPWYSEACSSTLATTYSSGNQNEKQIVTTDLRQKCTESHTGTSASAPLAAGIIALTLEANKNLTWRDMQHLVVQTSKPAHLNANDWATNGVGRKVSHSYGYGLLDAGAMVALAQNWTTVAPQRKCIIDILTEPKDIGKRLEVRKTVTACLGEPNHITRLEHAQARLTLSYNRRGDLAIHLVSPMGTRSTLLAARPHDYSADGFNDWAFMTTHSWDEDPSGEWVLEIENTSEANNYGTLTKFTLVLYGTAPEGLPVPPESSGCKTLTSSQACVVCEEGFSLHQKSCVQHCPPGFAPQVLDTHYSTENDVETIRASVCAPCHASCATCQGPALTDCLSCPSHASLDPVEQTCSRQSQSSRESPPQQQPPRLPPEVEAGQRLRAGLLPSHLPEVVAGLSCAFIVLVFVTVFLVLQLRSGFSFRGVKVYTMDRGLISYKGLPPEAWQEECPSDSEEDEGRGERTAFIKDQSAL

For the sequence CAISQAEAALAGNASASA [HC531], the “furin cleavage Z-score” value reads like this: (7.5 min) -1.47 (inactive); (15 min) -0.433 (inactive); (30 min) -1.7 (inactive).
Consider CAVVCCIMSYAGNASASA [HC105], for which the “furin cleavage Z-score” value reads like this: (7.5 min) 1.49; (15 min) 0.708 (inactive); (30 min) 1.08.
Take CAYRGRCRKSAGNASASA [FS-923]: the “furin cleavage Z-score” value by setting is: (7.5 min) 0.471 (inactive); (15 min) 1.55; (30 min) 0.866 (inactive).
In the case of CAYRGRHRRFAGNASASA [FS-152], the “furin cleavage Z-score” value (7.5 min) is 5.94 (active), the “furin cleavage Z-score” value (15 min) is 6.27 (active) and the “furin cleavage Z-score” value (30 min) is 6.98 (active).
Regarding CAHTQRNRRSAGNASASA [FS-799], the “furin cleavage Z-score” value runs as follows: (7.5 min) 11.3 (active); (15 min) 12.6 (active); (30 min) 10.4 (active).
Taken in the same sequence, the figures for CAKLRRNRRSAGNASASA [FS-1221] were 5.36 (active), 6.08 (active) and 4.35 (active).
On to CATAQGMKRSAGNASASA [FS-725], for which the “furin cleavage Z-score” value by setting is: (7.5 min) 1.25; (15 min) 1.19; (30 min) -0.124 (inactive).
Taken in the same sequence, the figures for CATVSGFVSLAGNASASA [HC358] were 0.667 (inactive), -0.762 (inactive) and 1.14.
CAEDEVPCHRAGNASASA [HC2451]: the “furin cleavage Z-score” value by setting is: (7.5 min) 1.14; (15 min) 0.677 (inactive); (30 min) 1.09.
In the case of CANWAKVLVVAGNASASA [HC344], the “furin cleavage Z-score” value is 0.338 (inactive) (7.5 min), -0.0162 (inactive) (15 min) and 1.26 (30 min).
Taken in the same sequence, the figures for CAPLTRSKRDAGNASASA [FS-700] were 15 (active), 15 (active) and 10.2 (active).
In the case of CAPRAKVKREAGNASASA [FS-281], the “furin cleavage Z-score” value by setting is: (7.5 min) 11.8 (active); (15 min) 10.8 (active); (30 min) 7.73 (active).
Take CATRSRSERDAGNASASA [FS-884]: the “furin cleavage Z-score” value runs as follows: (7.5 min) 2.38; (15 min) 3.17; (30 min) 0.745 (inactive).
Turning to CAQGYKVLVLAGNASASA [HC784], the “furin cleavage Z-score” value by setting is: (7.5 min) -0.106 (inactive); (15 min) -0.421 (inactive); (30 min) -0.768 (inactive).
Regarding CAGGGRSKRDAGNASASA [FS-997], the “furin cleavage Z-score” value reads like this: (7.5 min) 12.9 (active); (15 min) 11.9 (active); (30 min) 8.83 (active).
In the case of CAPLTNSRGEAGNASASA [HC1503], the “furin cleavage Z-score” value is -0.174 (inactive) (7.5 min), -0.452 (inactive) (15 min) and 1.07 (30 min).
CANRERSKRDAGNASASA [FS-182]: the “furin cleavage Z-score” value runs as follows: (7.5 min) 13.6 (active); (15 min) 14.6 (active); (30 min) 10.7 (active).
In the same order, the values of CATRCHCGAEAGNASASA [HC1174] are -0.133 (inactive), -0.874 (inactive) and -0.744 (inactive).
Take CAHDSPDAELAGNASASA [HC1270]: the “furin cleavage Z-score” value reads like this: (7.5 min) -0.658 (inactive); (15 min) -0.493 (inactive); (30 min) -0.66 (inactive).
For CAVVCCSMCYAGNASASA [HC2080], the “furin cleavage Z-score” value by setting is: (7.5 min) 0.362 (inactive); (15 min) -0.833 (inactive); (30 min) 2.39.
Taken in the same sequence, the figures for CAQEVRSKRDAGNASASA [FS-622] were 14.6 (active), 15.6 (active) and 10.9 (active).
As for CAKERRSKRDAGNASASA [FS-934], the “furin cleavage Z-score” value was 12.1 (active) (7.5 min), 12.8 (active) (15 min) and 8.75 (active) (30 min).
Regarding CAREKKADRDAGNASASA [FS-2913], the “furin cleavage Z-score” value is, setting by setting: (7.5 min) 0.241 (inactive); (15 min) -0.361 (inactive); (30 min) -1.01 (inactive).
Regarding CAPRALRKRDAGNASASA [FS-1603], the “furin cleavage Z-score” value was 9.96 (active) (7.5 min), 9.61 (active) (15 min) and 8.35 (active) (30 min).
As to CAQWHLSKRDAGNASASA [FS-485], the “furin cleavage Z-score” value (7.5 min) was 0.736 (inactive), the “furin cleavage Z-score” value (15 min) was 2.32 and the “furin cleavage Z-score” value (30 min) was 1.82.
In the case of CASTPCSLHLAGNASASA [HC2525], the “furin cleavage Z-score” value was 0.933 (inactive) (7.5 min), 1.1 (15 min) and 1.05 (30 min).
Taken in the same sequence, the figures for CAEMPCHRPSAGNASASA [HC2326] were 0.275 (inactive), 1.07 and -0.483 (inactive).
In the same order, the values of CASKKRKKKHAGNASASA [FS-720] are -0.105 (inactive), 0.768 (inactive) and 1.79.
CAVLSRDGRKAGNASASA [FS-105]: the “furin cleavage Z-score” value was -1.15 (inactive) (7.5 min), 0.968 (inactive) (15 min) and 0.203 (inactive) (30 min).
For the sequence CAVLSRRKRHAGNASASA [FS-1430], the “furin cleavage Z-score” value reads like this: (7.5 min) 13.5 (active); (15 min) 13.1 (active); (30 min) 9.48 (active).
Turning to CAPRYRRKRHAGNASASA [FS-1552], the “furin cleavage Z-score” value is, setting by setting: (7.5 min) 10.8 (active); (15 min) 11.7 (active); (30 min) 10.8 (active).
CASAHREPRLAGNASASA [FS-143]: the “furin cleavage Z-score” value by setting is: (7.5 min) -0.537 (inactive); (15 min) -2.16 (inactive); (30 min) -0.735 (inactive).
CASATRRKRHAGNASASA [FS-145]: the “furin cleavage Z-score” value (7.5 min) was 10.8 (active), the “furin cleavage Z-score” value (15 min) is 9.07 (active) and the “furin cleavage Z-score” value (30 min) was 8.87 (active).
With CAVLSGKPAIAGNASASA [HC1004], the “furin cleavage Z-score” value is -1.21 (inactive) (7.5 min), -0.08 (inactive) (15 min) and -0.703 (inactive) (30 min).
For the sequence CARNMWSGTFAGNASASA [HC1187], the “furin cleavage Z-score” value by setting is: (7.5 min) 1.59; (15 min) -0.0231 (inactive); (30 min) 2.71.
Take CAIDILAGYGAGNASASA [HC1085]: the “furin cleavage Z-score” value is 0.177 (inactive) (7.5 min), -2.37 (inactive) (15 min) and -1.48 (inactive) (30 min).
As for CATFTIETITAGNASASA [HC895], the “furin cleavage Z-score” value was -1.54 (inactive) (7.5 min), -0.657 (inactive) (15 min) and -0.39 (inactive) (30 min).
For the sequence CARKDRGASKAGNASASA [FS-1826], the “furin cleavage Z-score” value is -0.0944 (inactive) (7.5 min), -0.514 (inactive) (15 min) and 0.14 (inactive) (30 min).
Take CACDLDPQARAGNASASA [HC1492]: the “furin cleavage Z-score” value reads like this: (7.5 min) -0.128 (inactive); (15 min) -0.812 (inactive); (30 min) -1.68 (inactive).
In the same order, the values of CAREKRPSRSAGNASASA [FS-488] are 3.53 (active), 6.66 (active) and 4.77 (active).
In the case of CADLSRPSRSAGNASASA [FS-757], the “furin cleavage Z-score” value is 0.456 (inactive) (7.5 min), 1.72 (15 min) and 2.66 (30 min).
Regarding CAREKRWSVSAGNASASA [FS-2256], the “furin cleavage Z-score” value is 0.749 (inactive) (7.5 min), 1.64 (15 min) and 3.68 (active) (30 min).
For the sequence CAREKRRGVTAGNASASA [FS-1819], the “furin cleavage Z-score” value by setting is: (7.5 min) 0.463 (inactive); (15 min) -0.946 (inactive); (30 min) 0.55 (inactive).
For CAREKRRQRNAGNASASA [FS-2135], the “furin cleavage Z-score” value was 2.7 (7.5 min), 5.06 (active) (15 min) and 5.01 (active) (30 min).
